# From PubChem
# MRP reversal = reverses drug resistance mediated by MRP. differential viability (reversal), % at 10 µM. H69AR cells + 2 uM doxorubicin, CellTiter-Glo, 72 h. 85,000 tested, 0.04% active;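 active = viability drop by adding the cancer drug above about 55%, with treated viability meeting a 40% cutoff, limit read from the data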;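 also: viability without doxorubicin minus viability with 2 µM doxorubicin for each compound; larger differential means the compound sensitizes cells more to doxorubicin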
# MRP1 act = activators of MRP-1 | 140,000 tested, 0.61% active | AID 799 | viability increase, % at 10 µM | H69AR cells + doxorubicin, viability rescue, CellTiter-Glo;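 active = viability gain under doxorubicin at or above a set limit, the compound median plus 3 SD, cut at about 4.7% in these data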;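 also: MRP-1 overexpressing cells given doxorubicin 25 µM after compound pretreatment; 18-22 h compound pretreatment then 72 h with doxorubicin before readout; 0% = doxorubicin-only wells and 100% = vehicle-treated cells without doxorubicin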
# GALR2 blocker = GALR2 (human) receptor antagonism | O43603 | GALR2-expressing cells, antagonist mode | inhibition, % at 4 µM | 140,000 tested, 0.39% active; in the data active = inhibition above about 27%;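 also: cells stimulated with galanin 1-16 at roughly its EC80; 0% = agonist challenge control and 100% = basal control without agonist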
# S1P2 blocker = antagonists of human S1P2 receptor | O95136 | cell-based S1P2 antagonist assay, inhibition at 5 uM | inhibition, % at 5 µM | 97,000 tested, 0.21% active; in the data active = inhibition above about 45%;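 also: CRE beta-lactamase reporter cells expressing human S1P2 stimulated with S1P; 0% = agonist at EC80 alone and 100% = agonist plus reference antagonist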
# Target sequence (O95136 whole entry, looked up): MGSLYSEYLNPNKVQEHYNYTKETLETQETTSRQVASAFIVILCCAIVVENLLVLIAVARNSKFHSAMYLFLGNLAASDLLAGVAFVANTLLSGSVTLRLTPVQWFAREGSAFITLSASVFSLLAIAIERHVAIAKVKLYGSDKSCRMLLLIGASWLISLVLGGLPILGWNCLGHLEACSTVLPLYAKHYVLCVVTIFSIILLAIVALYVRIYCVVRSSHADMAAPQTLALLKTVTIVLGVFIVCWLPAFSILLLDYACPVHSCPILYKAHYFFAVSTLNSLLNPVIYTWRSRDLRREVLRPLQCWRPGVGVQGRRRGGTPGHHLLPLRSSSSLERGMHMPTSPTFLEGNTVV
# S1P2 ag = S1P2 (human) receptor agonism; activation, % at 4.5 µM; 97,000 tested, 0.46% active; AID 729; O95136; S1P2-expressing cell line, agonist reporter read-out; in the data active = activation above about 16%;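 also: 0% = vehicle low control and 100% = maximal reference agonist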
# GALR2 agonist = GALR2 (human) receptor agonism | AID 803 | activation, % (test concentration not listed) | 140,000 tested, 0.48% active | GALR2-expressing cells, agonist activation read-out | O43603; in the data active = activation above about 5%, passing the limit was not always enough;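 also: 0% = vehicle buffer wells and 100% = reference agonist at full effect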
# Starred values were filed as active, the others as inactive; / = no result given. Most compounds without a hit are left out; they make up all but 1.8% or so of the library.
SMILES,MRP reversal,MRP1 act,GALR2 blocker,S1P2 blocker,S1P2 ag,GALR2 agonist
Cc1ccccc1NC(=S)Nc1ccc(Br)cc1,/,-3,11,/,/,-1
CC(C)NC(=S)N/N=C/c1cc(Br)ccc1O,/,5.0*,8,/,/,-2
C=CCn1c(CNc2ccccc2)nnc1SCC(=O)N/N=C/c1ccccc1O,/,5.3*,4,13,-6,-2
O=C(CSc1n[nH]c(=O)[nH]c1=O)N/N=C/c1ccccc1,/,-3,3,/,/,0
CC(C)Cn1c(N)c(C(=O)COC(=O)CC23CC4CC(CC(C4)C2)C3)c(=O)n(C)c1=O,0,-2,25,59*,-2,-2
Fc1ccc(-n2nnnc2-c2cnc(-c3cccs3)nc2C(F)(F)F)cc1,/,5.1*,11,76*,-11,-1
COc1ccc(CN=C2NC(=O)CC(C(=O)Nc3ccccc3C)S2)cc1 (stereo not given),/,6.0*,-22,/,/,-1
CC(/C=C1\SC(=S)N(NC(=O)c2ccc(C)cc2)C1=O)=C\c1ccccc1,/,0,-14,-7,-2,-2
O=C(CCN1C(=O)/C(=C/c2ccccc2)SC1=S)NNC(=O)c1cccnc1,/,6.6*,-13,/,/,-2
Cc1[nH]n(-c2ccc([N+](=O)[O-])cc2)c(=O)c1C=NCCN1CCN(C(=O)c2cccc(F)c2)CC1,3,-1,-11,-16,-3,-2
CC(C)NS(=O)(=O)c1ccc2c(c1)oc(=O)n2C,6,-1,18,/,/,-1
C=CCOC(=O)C1=C(C)NC(C)=C(C(=O)OCC=C)C1c1cn(-c2ccccc2)nc1-c1ccco1,/,-2,-1,/,/,5.1*
CCCCn1c(N)c(N(CC(C)C)C(=O)CN(C)Cc2cccc(OC)c2)c(=O)[nH]c1=O,12,-1,-9,8,-3,-1
COCCN(C(=O)Cc1cccs1)c1nnc(-c2cccnc2)s1,-1,-1,0,6,-5,-1
CC(Nc1cc(N2CCN(C(=O)C(C)(C)C)CC2)ccc1[N+](=O)[O-])c1ccccc1 (stereo not given),/,-5,-15,-26,-10,-1
CCCC(=O)Nc1ccc2c(c1)c1ccccc1n2CC,/,1,-1,/,/,-1
CCc1ccc(/C(C)=N/Nc2cc(Cl)nc(C)n2)cc1,/,7.9*,-2,18,-4,-2
CC(=O)Nc1ccc(-c2nnc(SCC(=O)c3ccc4c(c3)Cc3ccccc3-4)n2C)cc1,/,-2,-31,-9,-4,4.9*
COc1ccc(-c2cc3nc(-c4ccccc4)cc(N4CCC5(CC4)OCCO5)n3n2)cc1,2,9.0*,-12,1,-2,1
CCn1c2ccc(OC)cc2c2nc3ccccc3nc21,-21,-2,-1,-33,34*,-1
O=C(COC(=O)CCOc1ccccc1)Nc1ncc(Cl)cc1Cl,/,-3,8,/,/,-2
C=CCc1c(C)nc(-c2ccccc2)nc1N/N=C(\C)c1ccc(N)cc1,/,5.7*,-10,/,/,-1
COc1ccc2oc(C(=O)C3CC3)c(NC(=O)CCCN3C(=O)c4ccccc4C3=O)c2c1,-2,/,/,/,/,/
COC(=O)N/N=C/c1ccc(-c2cccc(Cl)c2)o1,/,4.8*,-1,/,/,1
O=C(CC(Nc1ccc(F)cc1)C(=O)OCC(=O)c1cccs1)c1ccccc1 (stereo not given),/,5.2*,-5,/,/,-2
SMILES,MRP reversal,MRP1 act,GALR2 blocker,S1P2 blocker,S1P2 ag,GALR2 agonist
CCCC(=O)Nc1ccc(N2CCN(C(=O)c3ccccc3C)CC2)cc1,5,-4,33*,6,-6,-1
COc1ccc(CNC(=O)COC(=O)[C@H](Cc2c[nH]c3ccccc23)NC(=O)c2cccs2)cc1,/,1,8,/,/,0
Cc1cc(NC(=O)CSc2ccc3nnc(-c4cccs4)n3n2)no1,8,-5,6,-29,-8,-3
Cc1cccc(C)c1OCc1nc2ccccc2c(=O)n1/N=C/c1c[nH]c2ccccc12,/,-6,-10,/,/,1
COC(=O)N/N=C/c1ccc(-c2cc(Cl)cc(Cl)c2)o1,/,8.5*,1,/,/,1
Cn1nc(C(F)(F)F)c2cc(NC(=O)OCc3ccc(F)cc3)sc21,6,2,-7,-13,-4,-2
CN(C)c1ccnc(N(Cc2ccccc2)Cc2ccccc2)c1C#N,17,-1,-19,-8,-3,0
